Experimental findings from article PMC7862700, “An all-to-all approach to the identification of sequence-specific readers for epigenetic DNA modifications on cytosine” are described below.

Holding throughout (assay): DAPPL (digital affinity profiling via proximity ligation, sequencing); 10 mM Tris-HCl pH 7.5, 50 mM NaCl, 1 mM DTT, 4% glycerol, room temperature, 30 min; GST-TFs on glutathione beads, 16-mer random dsDNA library, 0.1% formaldehyde crosslink after washing; high values mean tight binding
Experiment [1] has as its target T1, FEV (Homo sapiens, UniProt Q99581 1-238).
T1 sequence: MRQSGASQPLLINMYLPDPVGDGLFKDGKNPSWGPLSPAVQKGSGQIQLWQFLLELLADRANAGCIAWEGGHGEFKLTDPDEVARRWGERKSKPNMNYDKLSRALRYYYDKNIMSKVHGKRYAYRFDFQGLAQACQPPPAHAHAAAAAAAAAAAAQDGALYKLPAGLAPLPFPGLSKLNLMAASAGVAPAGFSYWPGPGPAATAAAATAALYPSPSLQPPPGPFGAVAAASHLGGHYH
The following applies: protein: recombinant; tags: N-terminal GST; dsDNA, one strand shown. In short, it runs like this:
(§1)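 Binding signal is given per hexamer as its read frequency for a factor divided by its frequency in the tag-only sample. GST-fused human transcription factors were expressed in yeast, captured on glutathione beads, barcoded with DNA and pooled with that sample, then incubated with 200 nmole of a 16-mer random double-stranded DNA library in Tris/NaCl/DTT/glycerol buffer for 30 min at room temperature. The pools were then washed, crosslinked, proximity-ligated, amplified by PCR and sequenced on an Illumina NextSeq500.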

Experiment [2] concerns the target ETV5 (Homo sapiens, UniProt P41161 1-510). The following applies: protein: recombinant; tags: N-terminal GST; dsDNA, one strand shown. Put shortly:
as §1

Experiment [3] deals with HSF1 (Homo sapiens, UniProt Q00613 1-529). Particulars: protein: recombinant; tags: N-terminal GST; chain copies: 3; dsDNA, one strand shown. Put shortly:
as §1

Experiment [4] addresses T2, SPIC (Homo sapiens, UniProt Q8N5J4 1-248).
T2 sequence: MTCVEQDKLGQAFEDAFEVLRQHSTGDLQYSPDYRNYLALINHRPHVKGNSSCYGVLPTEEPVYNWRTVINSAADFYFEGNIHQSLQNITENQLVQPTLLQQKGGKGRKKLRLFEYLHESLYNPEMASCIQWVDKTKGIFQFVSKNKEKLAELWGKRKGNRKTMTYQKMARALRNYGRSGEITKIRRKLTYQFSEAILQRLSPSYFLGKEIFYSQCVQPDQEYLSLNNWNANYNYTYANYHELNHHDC
The following applies: protein: recombinant; tags: N-terminal GST; dsDNA, one strand shown. In short, it runs like this: as §1

In experiment [5] the target is ELF4 (Homo sapiens, UniProt Q99607 1-663). Particulars: protein: recombinant; tags: N-terminal GST; dsDNA, one strand shown. Put shortly: as §1
Experiment [6] addresses T3, ELK4 (Homo sapiens, UniProt P28324-2 1-405).
T3 sequence: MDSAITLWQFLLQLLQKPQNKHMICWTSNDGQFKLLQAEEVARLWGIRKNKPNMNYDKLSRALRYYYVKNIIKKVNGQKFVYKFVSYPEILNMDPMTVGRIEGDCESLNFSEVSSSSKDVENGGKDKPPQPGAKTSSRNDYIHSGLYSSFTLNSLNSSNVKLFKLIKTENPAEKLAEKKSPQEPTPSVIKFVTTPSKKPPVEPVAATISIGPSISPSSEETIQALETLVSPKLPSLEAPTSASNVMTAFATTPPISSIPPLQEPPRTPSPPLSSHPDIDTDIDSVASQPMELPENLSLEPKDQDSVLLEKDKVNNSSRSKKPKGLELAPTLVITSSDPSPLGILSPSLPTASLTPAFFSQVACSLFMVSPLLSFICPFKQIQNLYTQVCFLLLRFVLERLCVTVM
The following applies: protein: recombinant; tags: N-terminal GST; dsDNA, one strand shown. In short, it runs like this:
as §1

Experiment [7] addresses T4, ETV2 (Homo sapiens, UniProt O00321 1-342).
T4 sequence: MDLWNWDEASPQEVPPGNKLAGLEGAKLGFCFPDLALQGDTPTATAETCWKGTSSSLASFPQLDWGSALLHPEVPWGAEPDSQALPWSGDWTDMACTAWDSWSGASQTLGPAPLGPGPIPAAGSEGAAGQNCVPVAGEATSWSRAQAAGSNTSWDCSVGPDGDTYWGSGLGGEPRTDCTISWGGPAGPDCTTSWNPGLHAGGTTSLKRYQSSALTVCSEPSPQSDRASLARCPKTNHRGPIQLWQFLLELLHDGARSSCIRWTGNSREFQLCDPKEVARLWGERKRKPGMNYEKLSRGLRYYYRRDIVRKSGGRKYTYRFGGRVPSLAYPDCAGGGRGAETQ
Particulars: protein: recombinant; tags: N-terminal GST; dsDNA, one strand shown. Put shortly:
as §1

For experiment [8], the target named is T5, ELF3 (Homo sapiens, UniProt P78545 1-371).
T5 sequence: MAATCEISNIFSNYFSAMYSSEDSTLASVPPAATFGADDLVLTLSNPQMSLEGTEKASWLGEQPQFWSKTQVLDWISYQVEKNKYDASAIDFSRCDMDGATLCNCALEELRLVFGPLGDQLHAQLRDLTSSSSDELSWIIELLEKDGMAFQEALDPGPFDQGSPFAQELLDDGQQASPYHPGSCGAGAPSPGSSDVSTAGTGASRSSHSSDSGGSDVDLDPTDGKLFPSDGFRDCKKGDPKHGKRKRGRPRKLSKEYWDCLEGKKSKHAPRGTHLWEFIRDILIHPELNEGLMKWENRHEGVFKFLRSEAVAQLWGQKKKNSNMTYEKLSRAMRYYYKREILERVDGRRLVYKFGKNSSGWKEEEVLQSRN
The following applies: protein: recombinant; tags: N-terminal GST; dsDNA, one strand shown. In short, it runs like this:
as §1

For experiment [9], the target named is CRX (Homo sapiens, UniProt O43186 1-299). Particulars: protein: recombinant; tags: N-terminal GST; dsDNA, one strand shown. In short, it runs like this: as §1
Experiment [10] has as its target ETV1 (Homo sapiens, UniProt P50549 1-477). Particulars: protein: recombinant; tags: N-terminal GST; dsDNA, one strand shown. Put shortly:
as §1

Experiment [11] concerns the target T6, ERF (Homo sapiens, UniProt P50548 1-548).
T6 sequence: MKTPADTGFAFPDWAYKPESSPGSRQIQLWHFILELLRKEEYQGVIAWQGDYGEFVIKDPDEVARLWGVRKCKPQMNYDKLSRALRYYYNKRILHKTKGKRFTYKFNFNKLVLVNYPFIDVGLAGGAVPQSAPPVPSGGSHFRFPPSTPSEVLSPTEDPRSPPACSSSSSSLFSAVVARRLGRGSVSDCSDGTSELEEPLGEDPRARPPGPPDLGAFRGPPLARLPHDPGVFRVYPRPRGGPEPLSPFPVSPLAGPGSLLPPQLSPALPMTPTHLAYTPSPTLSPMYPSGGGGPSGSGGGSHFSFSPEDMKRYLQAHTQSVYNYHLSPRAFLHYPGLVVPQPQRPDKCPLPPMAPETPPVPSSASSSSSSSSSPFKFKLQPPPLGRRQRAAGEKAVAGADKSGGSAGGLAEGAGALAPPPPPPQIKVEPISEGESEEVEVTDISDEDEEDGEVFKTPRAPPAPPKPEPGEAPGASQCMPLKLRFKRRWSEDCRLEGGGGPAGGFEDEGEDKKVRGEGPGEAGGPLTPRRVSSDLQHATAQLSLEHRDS
The following applies: protein: recombinant; tags: N-terminal GST; dsDNA, one strand shown. In short, it runs like this: as §1

The target in experiment [12] is T7, ETV3L (Homo sapiens, UniProt Q6ZN32 1-361).
T7 sequence: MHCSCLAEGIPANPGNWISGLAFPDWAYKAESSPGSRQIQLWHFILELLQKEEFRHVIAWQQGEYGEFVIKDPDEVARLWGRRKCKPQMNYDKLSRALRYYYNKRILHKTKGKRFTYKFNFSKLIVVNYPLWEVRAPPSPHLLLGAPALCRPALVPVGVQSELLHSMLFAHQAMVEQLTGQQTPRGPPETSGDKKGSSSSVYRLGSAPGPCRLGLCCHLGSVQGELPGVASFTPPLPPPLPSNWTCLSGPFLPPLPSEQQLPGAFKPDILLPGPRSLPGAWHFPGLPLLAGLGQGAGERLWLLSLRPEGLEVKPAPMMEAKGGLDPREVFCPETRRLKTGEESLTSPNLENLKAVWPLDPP
The following applies: protein: recombinant; tags: N-terminal GST; dsDNA, one strand shown. Put shortly: as §1

The target in experiment [13] is T8, ETS2 (Homo sapiens, UniProt P15036 1-469).
T8 sequence: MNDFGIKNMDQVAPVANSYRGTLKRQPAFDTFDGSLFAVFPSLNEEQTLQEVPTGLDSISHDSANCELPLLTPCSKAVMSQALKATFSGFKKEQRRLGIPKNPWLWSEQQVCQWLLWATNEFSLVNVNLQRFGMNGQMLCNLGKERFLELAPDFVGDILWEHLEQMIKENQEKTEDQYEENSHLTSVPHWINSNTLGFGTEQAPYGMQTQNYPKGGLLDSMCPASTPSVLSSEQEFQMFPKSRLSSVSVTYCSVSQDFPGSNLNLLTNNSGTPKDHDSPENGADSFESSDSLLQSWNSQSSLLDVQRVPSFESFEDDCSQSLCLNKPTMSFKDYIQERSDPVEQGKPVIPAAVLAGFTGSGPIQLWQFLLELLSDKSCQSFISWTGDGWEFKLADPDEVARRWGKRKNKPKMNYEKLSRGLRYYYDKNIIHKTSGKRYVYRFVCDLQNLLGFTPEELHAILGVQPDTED
Particulars: protein: recombinant; tags: N-terminal GST; dsDNA, one strand shown. In short, it runs like this: as §1

Experiment [14] deals with T9, SPDEF (Homo sapiens, UniProt O95238 1-335).
T9 sequence: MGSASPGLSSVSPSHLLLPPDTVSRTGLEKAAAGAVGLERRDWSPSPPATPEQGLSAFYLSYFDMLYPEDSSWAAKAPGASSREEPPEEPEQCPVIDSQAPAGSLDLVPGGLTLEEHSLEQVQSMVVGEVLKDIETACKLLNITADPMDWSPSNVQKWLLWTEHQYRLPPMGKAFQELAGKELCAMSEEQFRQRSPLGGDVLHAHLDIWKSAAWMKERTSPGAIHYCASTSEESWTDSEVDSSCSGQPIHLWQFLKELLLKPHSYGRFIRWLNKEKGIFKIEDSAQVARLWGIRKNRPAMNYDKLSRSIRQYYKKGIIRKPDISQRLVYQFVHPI
The following applies: protein: recombinant; tags: N-terminal GST; dsDNA, one strand shown. Put shortly: as §1

The target of experiment [15] is T10, ETV7 (Homo sapiens, UniProt Q9Y603 1-341).
T10 sequence: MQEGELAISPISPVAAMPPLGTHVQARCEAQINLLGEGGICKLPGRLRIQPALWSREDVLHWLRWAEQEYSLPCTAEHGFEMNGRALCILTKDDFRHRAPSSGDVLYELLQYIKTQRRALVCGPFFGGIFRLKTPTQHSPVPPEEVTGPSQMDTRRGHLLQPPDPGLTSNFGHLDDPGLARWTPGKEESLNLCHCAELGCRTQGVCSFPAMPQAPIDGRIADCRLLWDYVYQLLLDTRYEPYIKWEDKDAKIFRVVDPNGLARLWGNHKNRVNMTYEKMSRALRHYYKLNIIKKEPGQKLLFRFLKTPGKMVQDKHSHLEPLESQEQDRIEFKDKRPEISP
The following applies: protein: recombinant; tags: N-terminal GST; dsDNA, one strand shown. In short, it runs like this:
as §1

The target in experiment [16] is T11, ELF5 (Homo sapiens, UniProt Q9UKW6-2 1-255).
T11 sequence: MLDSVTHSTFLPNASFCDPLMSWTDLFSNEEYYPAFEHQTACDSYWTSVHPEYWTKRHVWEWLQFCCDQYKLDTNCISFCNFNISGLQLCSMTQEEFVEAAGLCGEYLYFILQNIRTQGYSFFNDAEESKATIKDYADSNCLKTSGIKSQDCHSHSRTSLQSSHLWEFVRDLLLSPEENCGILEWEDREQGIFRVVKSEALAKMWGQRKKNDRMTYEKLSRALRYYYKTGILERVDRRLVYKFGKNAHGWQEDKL
The following applies: protein: recombinant; tags: N-terminal GST; dsDNA, one strand shown. In short, it runs like this:
as §1

Experiment [17] addresses T12, ETV3 (Homo sapiens, UniProt P41162-2 1-143).
T12 sequence: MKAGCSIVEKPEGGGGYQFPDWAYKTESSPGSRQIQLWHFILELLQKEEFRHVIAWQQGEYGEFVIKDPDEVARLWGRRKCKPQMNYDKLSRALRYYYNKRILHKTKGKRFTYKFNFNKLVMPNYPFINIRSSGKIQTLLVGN
Particulars: protein: recombinant; tags: N-terminal GST; dsDNA, one strand shown. In short, it runs like this:
as §1

For experiment [18], the target named is ETV6 (Homo sapiens, UniProt P41212 1-452). The following applies: protein: recombinant; tags: N-terminal GST; dsDNA, one strand shown. Put shortly:
as §1

Chain of ETV1 (P50549 whole entry): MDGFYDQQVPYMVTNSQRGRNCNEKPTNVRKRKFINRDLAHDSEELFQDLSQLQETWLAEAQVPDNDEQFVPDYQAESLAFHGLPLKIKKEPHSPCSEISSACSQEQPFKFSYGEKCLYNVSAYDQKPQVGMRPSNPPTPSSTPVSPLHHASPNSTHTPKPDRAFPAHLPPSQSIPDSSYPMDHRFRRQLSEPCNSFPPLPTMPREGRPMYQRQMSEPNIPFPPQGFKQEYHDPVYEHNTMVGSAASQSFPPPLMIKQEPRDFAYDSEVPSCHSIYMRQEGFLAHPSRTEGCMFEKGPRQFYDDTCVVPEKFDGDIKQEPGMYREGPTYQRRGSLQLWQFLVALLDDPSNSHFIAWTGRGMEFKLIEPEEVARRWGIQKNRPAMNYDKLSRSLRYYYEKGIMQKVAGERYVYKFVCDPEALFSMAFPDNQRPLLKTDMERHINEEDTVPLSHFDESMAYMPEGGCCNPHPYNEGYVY
Chain of CRX (O43186 whole entry): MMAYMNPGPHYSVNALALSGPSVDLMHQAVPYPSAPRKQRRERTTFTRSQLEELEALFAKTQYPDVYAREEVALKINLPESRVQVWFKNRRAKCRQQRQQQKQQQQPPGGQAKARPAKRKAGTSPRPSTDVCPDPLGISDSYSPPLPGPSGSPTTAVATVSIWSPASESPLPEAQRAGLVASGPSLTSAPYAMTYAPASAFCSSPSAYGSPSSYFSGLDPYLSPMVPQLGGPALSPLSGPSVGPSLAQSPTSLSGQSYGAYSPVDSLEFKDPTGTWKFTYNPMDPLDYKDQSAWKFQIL
Chain of ELF4 (Q99607 whole entry): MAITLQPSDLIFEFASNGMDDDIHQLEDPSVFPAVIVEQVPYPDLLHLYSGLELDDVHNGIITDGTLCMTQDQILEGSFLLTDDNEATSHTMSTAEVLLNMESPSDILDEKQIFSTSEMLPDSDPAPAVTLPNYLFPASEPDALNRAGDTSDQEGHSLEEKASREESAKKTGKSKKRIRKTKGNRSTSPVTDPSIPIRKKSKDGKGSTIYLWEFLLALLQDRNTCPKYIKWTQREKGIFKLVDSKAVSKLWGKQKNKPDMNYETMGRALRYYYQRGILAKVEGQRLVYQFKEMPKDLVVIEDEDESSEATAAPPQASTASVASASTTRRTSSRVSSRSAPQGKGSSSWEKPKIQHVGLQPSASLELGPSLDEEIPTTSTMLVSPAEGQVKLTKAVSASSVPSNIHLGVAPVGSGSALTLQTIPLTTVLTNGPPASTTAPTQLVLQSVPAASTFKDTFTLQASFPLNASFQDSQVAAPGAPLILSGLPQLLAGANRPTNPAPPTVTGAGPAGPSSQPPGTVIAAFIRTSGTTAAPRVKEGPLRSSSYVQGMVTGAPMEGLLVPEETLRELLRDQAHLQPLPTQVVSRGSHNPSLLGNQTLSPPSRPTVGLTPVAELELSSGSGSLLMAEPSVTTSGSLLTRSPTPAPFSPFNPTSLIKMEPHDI
Chain of ETV6 (P41212 whole entry): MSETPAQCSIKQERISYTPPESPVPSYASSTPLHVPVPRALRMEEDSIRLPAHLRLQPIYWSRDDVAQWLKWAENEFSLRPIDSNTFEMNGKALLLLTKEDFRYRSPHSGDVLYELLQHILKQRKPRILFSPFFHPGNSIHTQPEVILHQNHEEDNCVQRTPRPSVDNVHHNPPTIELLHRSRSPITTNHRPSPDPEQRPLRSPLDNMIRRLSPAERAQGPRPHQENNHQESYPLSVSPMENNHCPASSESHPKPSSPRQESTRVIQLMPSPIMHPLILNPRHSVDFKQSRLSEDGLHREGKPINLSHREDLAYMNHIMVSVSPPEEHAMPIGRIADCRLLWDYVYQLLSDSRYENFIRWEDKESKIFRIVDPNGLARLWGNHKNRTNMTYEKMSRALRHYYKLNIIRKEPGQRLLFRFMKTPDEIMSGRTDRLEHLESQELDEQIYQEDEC
Chain of ETV5 (P41161 whole entry): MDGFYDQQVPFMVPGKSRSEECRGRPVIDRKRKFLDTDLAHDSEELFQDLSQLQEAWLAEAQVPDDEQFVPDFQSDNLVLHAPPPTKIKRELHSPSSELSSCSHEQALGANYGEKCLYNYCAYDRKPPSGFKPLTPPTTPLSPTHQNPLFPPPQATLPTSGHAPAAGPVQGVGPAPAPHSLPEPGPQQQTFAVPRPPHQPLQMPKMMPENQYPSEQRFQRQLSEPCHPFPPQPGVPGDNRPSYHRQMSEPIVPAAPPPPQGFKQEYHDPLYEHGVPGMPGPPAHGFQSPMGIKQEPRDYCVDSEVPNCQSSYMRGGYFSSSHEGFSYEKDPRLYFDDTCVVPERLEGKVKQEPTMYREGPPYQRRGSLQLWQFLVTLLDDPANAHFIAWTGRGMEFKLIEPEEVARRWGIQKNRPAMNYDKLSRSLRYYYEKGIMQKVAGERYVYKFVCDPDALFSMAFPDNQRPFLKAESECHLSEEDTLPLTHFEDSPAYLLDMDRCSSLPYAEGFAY
Chain of HSF1 (Q00613 whole entry): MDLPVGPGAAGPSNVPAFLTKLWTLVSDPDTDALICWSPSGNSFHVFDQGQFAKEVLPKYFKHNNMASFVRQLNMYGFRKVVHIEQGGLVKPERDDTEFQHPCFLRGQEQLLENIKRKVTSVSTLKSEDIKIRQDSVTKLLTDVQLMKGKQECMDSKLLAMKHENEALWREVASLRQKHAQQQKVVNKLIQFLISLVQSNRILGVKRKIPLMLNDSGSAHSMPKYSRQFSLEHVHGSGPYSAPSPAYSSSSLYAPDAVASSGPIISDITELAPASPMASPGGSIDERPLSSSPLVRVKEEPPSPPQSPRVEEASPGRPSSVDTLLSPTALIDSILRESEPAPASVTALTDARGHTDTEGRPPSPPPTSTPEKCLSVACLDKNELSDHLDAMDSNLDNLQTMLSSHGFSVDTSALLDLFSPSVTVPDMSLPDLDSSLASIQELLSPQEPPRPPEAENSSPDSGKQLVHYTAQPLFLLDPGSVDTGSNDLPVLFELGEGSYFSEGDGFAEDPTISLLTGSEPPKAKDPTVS

GAATTT: the binding signal was 1.19 fold enrichment (6-mer frequency, TF over GST control) in experiment [1]; 1.26 fold enrichment (6-mer frequency, TF over GST control) in [2]; 1.7 fold enrichment (6-mer frequency, TF over GST control) in [3]; 1.39 fold enrichment (6-mer frequency, TF over GST control) in experiment [4]; 1.25 fold enrichment (6-mer frequency, TF over GST control) in [5]; 1.31 fold enrichment (6-mer frequency, TF over GST control) in [6]. In addition, the binding signal in experiment [7] was 1.14 fold enrichment (6-mer frequency, TF over GST control); in experiment [8] it was 1.13 fold enrichment (6-mer frequency, TF over GST control); in experiment [9], 1.39 fold enrichment (6-mer frequency, TF over GST control); in [10] it was 1.24 fold enrichment (6-mer frequency, TF over GST control); in experiment [11], 1.27 fold enrichment (6-mer frequency, TF over GST control); in experiment [12] it was 1.21 fold enrichment (6-mer frequency, TF over GST control). The binding signal in experiment [13] is 1.28 fold enrichment (6-mer frequency, TF over GST control); in experiment [14] it was 1.23 fold enrichment (6-mer frequency, TF over GST control); in experiment [15] it was 1.29 fold enrichment (6-mer frequency, TF over GST control); in experiment [16], 1.3 fold enrichment (6-mer frequency, TF over GST control); in [17], 1.29 fold enrichment (6-mer frequency, TF over GST control); in experiment [18] it was 1.2 fold enrichment (6-mer frequency, TF over GST control).
